Results on 5 compounds are retold here after PubChem BioAssay.

“And” between values parts separate entries of the source, which are not always exact repeats. Equal entries are not always repeated. Results filed as inconclusive are left out. The source made the active and inactive calls.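 The calls were made as follows, unless noted: active = compounds whose cell count with miR-34 switched on is under 0.7 times the count with it off; inactive = the rest.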

As a reminder, the remaining activity is the signal under treatment as a percentage of the control signal.

Experiment [1] is described as follows: Wnt pathway potentiators raising nuclear beta-catenin – imaging, WNT3A-conditioned medium, mouse C2C12, NPC library, primary screen (AID 1117326; in the data active = nuclear beta-catenin stimulation mostly above about 4.2%, no sharp cut-off; inactive = mostly below about 10%). The settings on record: stronger effect = higher value.
Experiment [2] in a line: stimulators of insulin release from INS-1E, primary screen, cell-based, 5 mM glucose, NPC library (AID 1117329;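 active = compound raises insulin release from rat beta cells at 5 mM glucose, no numeric limit stated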). The note with it: rat INS-1E insulin secretion, at 10 µM, stronger effect = higher value.
Experiment [3] in a line: growth inhibition of GSK3B-pretreated HCT116 cells – cell-based, CellTiter-Glo, 0.2 to 20 µM (AID 1117336;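 active = compounds lowering colon cancer cell viability after pretreatment blocking the GSK3B kinase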). The settings on record: HCT116 viability after GSK3B inhibitor, at 20 µM, stronger effect = higher value.
Experiment [4] in a line: inhibition of endothelial tube formation, primary screen, imaging, VEGF stimulated, CD31 staining, tube area, NPC library (AID 1117340;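 active = compound that reduces growth-factor-driven endothelial tube area in a mixed cell culture, no cutoff stated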). The note with it: VEGF-stimulated ADSC/ECFC co-culture, at 10 µM, stronger effect = higher value.
Experiment [5] is described as follows: GLP1 release stimulators, primary, NCI-H716, NPC library (AID 1117341;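 active = compound raises GLP1 secretion from the human gut endocrine cells, with no numeric limit stated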). The note with it: NCI-H716 cells, at 10 µM, stronger effect = higher value.
Experiment [6] is described as follows: HCT116 colon cancer cell growth inhibition, primary screen, CellTiter-Glo luminescence, NPC library (AID 1117342;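 active = compounds that lower survival of HCT116 colon cancer cells in the luminescence readout, no numeric limit stated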). The settings on record: at 20 µM (top of the series). For orientation: In ATP-based viability assays light output follows the ATP content of the culture.
Experiment [7] can be described thus: reduced SW480 viability measured with CellTiter-Glo, NPC library, primary (AID 1117343;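 active = compounds that lower viability of the colon cancer cells in the luminescence readout, with no numeric limit stated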). The settings on record: CellTiter-Glo luminescence; at 20 µM (top of the series) unless noted.
Experiment [8] in a line: NPC library primary testing for decreased DLD-1 cell viability via CellTiter-Glo (AID 1117346;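 active = compounds that lower survival of DLD-1 colon cancer cells in the luminescence readout, no cutoff given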). The note with it: DLD-1 viability, CellTiter-Glo luminescence; at 20 µM (top of the series).
Experiment [9] relates to Aerobactin synthetase IucA (Klebsiella pneumoniae). In words: inhibition of K. pneumoniae IucA enzyme – biochemical, Tocris library, absorbance (AID 1345561; call rule not given here;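 also: 100% = enzyme without compound and 0% = no enzyme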). The settings on record: purified IucA enzyme assay, absorbance (OD) read-out; stronger effect = lower value;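 tested at 8 µM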.
Experiment [10] is described as follows: viability loss in pontine glioma line – cell-based, SU-DIPG-XVII, MIPE5.0, CellTiter-Glo, qHTS, dose response (AID 1347060; cut-off not given, nearly all actives have AC50 up to about 26 µM). The note with it: CellTiter-Glo ATP luminescence.
A short description of experiment [11]: viability loss in pontine glioma line – cell-based, SU-DIPG-XIII, MIPE4.0, CellTiter-Glo, qHTS, dose response (AID 1347061; cut-off not given, nearly all actives have AC50 up to about 37 µM;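 also: cells exposed to compound for 48 hours before readout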). The settings on record: CellTiter-Glo ATP luminescence.
The nature of experiment [12]: growth inhibition of DIPG cells – cell-based, MIPE4.0 library, CellTiter-Glo luminescence, qHTS (AID 1347066; cut-off not given, nearly all actives have AC50 up to about 30 µM;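 also: cells exposed to compound for 48 hours before readout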). The note with it: SU-DIPG-VI viability, CellTiter-Glo ATP luminescence.
Experiment [13] in a line: growth inhibition of DIPG cells – cell-based, MIPE5.0 library, qHTS (AID 1347068; cut-off not given, nearly all actives have IC50 up to about 30 µM). The settings on record: SU-DIPG-XXV viability. For orientation: qHTS replaces the single test concentration by a dilution series.
A short description of experiment [14]: viability loss with induced miR-34 in A549 – imaging, A549 dox-inducible miR-34, nuclei and caspase counts, primary screen (AID 1347080). The settings on record: A549 miR-34 inducible, Hoechst nuclei count, 48 h.
Experiment [15] can be described thus: MELAS cybrid and Rieske KO viability enhancers – cell-based, MELAS cybrids, Rieske KO mouse fibroblasts, CellTiter-Glo, primary screen (AID 1508586;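 active = mean z-score across replicates of 1.96 or higher in either the MELAS or the Rieske mutant cell line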;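 also: z relative to plate mean and SD of compound and empty wells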). The settings on record: low glucose.
A short description of experiment [16]: galactose survival enhancers in mitochondrial complex I cybrids – cell-based, galactose medium, ATP luminescence, primary screen (AID 1645843;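 active = z-score of at least 1.8 in each of two replicates, scored against plate mean and spread of sample wells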;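 also: positive z means more ATP and so rescue of galactose-driven cybrid death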). The note with it: complex I mutant cybrid cells, 72 h, stronger effect = higher value.
Where [17] appears, read: stronger effect = lower value, cell number ratio, induced over uninduced.
[18] abbreviates: measured here: relative caspase fold change +Dox/-Dox.
The mark [19] stands for this setting: measured here: total cells with miR-34 induction, stronger effect = lower value.
Where [20] appears, read: measured here: total cells without miR-34 induction.

For `CCOCC(O)COc1ccc(NC(=O)CC[S+](C)C)cc1` (stereo unspecified), the nuclear beta-catenin stimulation in experiment [1] (at 10 µM) is -0.1% (inactive); in experiment [1] (stimulation, at 2 µM), -0.3%. Besides, in [2], the insulin secretion stimulation is 0.8% (inactive). In experiment [3], the viability decrease is -7.6% (inactive). In experiment [4], the tube area decrease was -11.2% (inactive). Further, in experiment [5], the GLP1 secretion stimulation is -0.3% (inactive). Moreover, the inhibition of viability in [6] is 0.1% (inactive). Also, the viability decrease (inhibition) in experiment [7] is -6.5% (inactive); in experiment [8] it was -3.6% (inactive). The remaining activity in experiment [9] was 96.6% (inactive). For the same compound, the compound was called inactive in experiment [10], in experiment [11], in experiment [12] and in experiment [13]. Also, the fold change in experiment [14] (setting [17]) is 0.867 (inactive) and 0.902 (inactive); in experiment [14] (setting [18]), 0.938 and 2.11. The cell count is 8140 and 8470 in [14] (setting [19]); 9400 and 9390 in [14] (setting [20]). Moreover, the z-score in experiment [15] (MELAS cybrid survival, CellTiter-Glo 48 h, stronger effect = higher value) is -0.246 (inactive); in [15] (Rieske KO mouse fibroblast survival, CellTiter-Glo 72 h), 0.62; in experiment [16], -0.075 (inactive).
For `COc1ccc(CCN(C)CCCN2CCc3cc(OC)c(OC)cc3CC2=O)cc1OC`, the nuclear beta-catenin stimulation in [1] (at 10 µM) is 1.2% (inactive); in experiment [1] (stimulation, at 2 µM) it was 0%. The insulin secretion stimulation in [2] was 10.7% (inactive). For the same compound, the viability decrease in experiment [3] was -11.1% (inactive). Besides, in [4], the tube area decrease was -12.6% (inactive). For the same compound, the GLP1 secretion stimulation in experiment [5] was 7.6% (inactive). The inhibition of viability in experiment [6] is 7.5% (inactive). The viability decrease (inhibition) in [7] was -4.7% (inactive); in [8], 12.1% (inactive). Further, in experiment [9], the remaining activity is 98.9% (inactive). The results for the fold change in [14] (setting [17]) and in experiment [14] (setting [18]) were 0.903 (inactive) and 1.41, respectively. The cell count in [14] (setting [19]) is 8020; in [14] (setting [20]) it was 8880. In addition, the z-score in [16] is -0.34 (inactive).
Consider `C[N+](C)(C)CC[N+]1(C)Cc2c(Cl)c(Cl)c(Cl)c(Cl)c2C1`, for which the nuclear beta-catenin stimulation is 4.4% (inactive) in experiment [1] (at 10 µM) and 2.6% in experiment [1] (stimulation, at 2 µM). The insulin secretion stimulation in [2] was -0.5% (inactive). For the same compound, the viability decrease in experiment [3] is -1% (inactive). Besides, the tube area decrease in experiment [4] was 7.3% (inactive). The GLP1 secretion stimulation in [5] is 2.6% (inactive). In addition, the inhibition of viability in experiment [6] is -4.53% (inactive). In addition, the figures for the viability decrease (inhibition) in [7] and in [8] were 2.9% (inactive) and -10.2% (inactive), respectively. Besides, the remaining activity in experiment [9] was 115% (inactive). The fold change in [14] (setting [17]) is 0.88 (inactive); in experiment [14] (setting [18]) it was 1.79. Moreover, the figures for the cell count in experiment [14] (setting [19]) and in [14] (setting [20]) were 9090 and 10300, respectively. The z-score in experiment [16] was 0.045 (inactive).
In the case of `CC1(C)Oc2ccc(C#N)cc2[C@@H](N2CCCC2=O)[C@@H]1O`, the nuclear beta-catenin stimulation is 0.9% (inactive) in experiment [1] (at 10 µM) and 0.1% in [1] (stimulation, at 2 µM). Further, the insulin secretion stimulation in experiment [2] is 0.4% (inactive). In experiment [3], the viability decrease is -2.5% (inactive). The tube area decrease in experiment [4] is -8.1% (inactive). The GLP1 secretion stimulation in experiment [5] was 3.2% (inactive). Also, the inhibition of viability in experiment [6] was 17.9% (inactive). Further, the figures for the viability decrease (inhibition) in [7] and in experiment [8] were -2.4% (inactive) and 5.4% (inactive), respectively. For the same compound, the remaining activity in experiment [9] is 118% (inactive). The fold change in [14] (setting [17]) is 0.905 (inactive); in experiment [14] (setting [18]), 1.17. In addition, the values for the cell count in experiment [14] (setting [19]) and in [14] (setting [20]) were 9250 and 10200, respectively. For the same compound, the z-score in [16] is 0.27 (inactive).
Turning to `COP(=O)(OC)OC(c1ccc(Cl)cc1)P(=O)(OC)OC` (stereo unspecified), the nuclear beta-catenin stimulation was -1.5% (inactive) in experiment [1] (at 10 µM) and 1.2% in [1] (stimulation, at 2 µM). Further, the insulin secretion stimulation in experiment [2] is 1.8% (inactive). Moreover, in experiment [3], the viability decrease was -3.65% (inactive). Also, in experiment [4], the tube area decrease was -20.8% (inactive). Moreover, in experiment [5], the GLP1 secretion stimulation was 1.3% (inactive). Also, the inhibition of viability in experiment [6] was -20.4% (inactive). For the same compound, the viability decrease (inhibition) was -1% (inactive) in [7] and 1.6% (inactive) in [8]. Also, the remaining activity in experiment [9] was 122% (inactive). In addition, the fold change in [14] (setting [17]) is 0.979 (inactive); in experiment [14] (setting [18]), 1.41. Also, the cell count in [14] (setting [19]) was 8810; in [14] (setting [20]), 8990. Moreover, in experiment [16], the z-score is -0.085 (inactive).
